Results filed as inconclusive are left out. The source made the active and inactive calls. Unless noted, calls come from the whole dose curve; as a rule, active = well fitted curve in the direction sought with a large enough effect in the repeat runs; inconclusive = weak or mixed curves; inactive = no such curve, though single readings can be large; an effect the other way counts as inactive or inconclusive.
Assays:
[1] = qHTS assay to identify small molecule antagonists of the vitamin D receptor (VDR) signaling pathway - cell viability counter screen (AID 743225); note: nearly all actives have a fitted effect of over 50% in size
Procedure, shortened: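 Cytotoxicity counter screen read by CellTiter-Glo luminescence (30 min, room temperature) in the same wells as the VDR-bla antagonist readout. HEK 293T VDR-UAS-bla cells had 16 h at 37C with compound and 3 nM (final) 1-alpha,25-dihydroxyvitamin D3, then 2 h with FRET substrate.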

[2] = qHTS assay to identify small molecule agonists of the endoplasmic reticulum stress response signaling pathway (AID 1159516; active = well fitted activation curve with a large enough effect in the signal ratio in the repeat runs, not every such curve was filed as active; the % refers to the signal ratio)
Procedure, shortened: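 HeLa ESRE-bla reporter line; cpd 5 h, 37 C/5% CO2; LiveBLAzer B/G FRET substrate 2 h RT; ex 405, em 460/530 nm.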

[3] = qHTS assay to identify small molecule agonists of the endoplasmic reticulum stress response signaling pathway - cell viability counter screen (AID 1159517; calls by dose curve;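 note: HeLa cells carrying an ER stress response element beta-lactamase reporter; series mostly up to about 61 µM; nearly all actives have a fitted effect of over 50% in size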)
Procedure, shortened: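 ESRE-bla HeLa cells (1,500/well) were plated overnight at 37 C and exposed to compounds for 5 hr. After the 2 hr beta-lactamase substrate read, CellTiter-Glo went into the same wells, and luminescence was read after 30 min at room temperature.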

[4] = qHTS assay to identify small molecule antagonists of the retinoid-related orphan receptor gamma (ROR-gamma) signaling pathway - cell viability counter screen (AID 1159520); note: nearly all actives have a fitted effect of over 50% in size
Procedure, shortened: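 Cytotoxicity was read from cellular ATP (CellTiter-Glo luminescence) after 16 hr at 37 C with 1 uM doxycycline induction. The inducer was added 2 hr after compound transfer to Tet-on ROR gamma CHO cells.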

[5] = biological target: Nuclear receptor ROR-gamma (Homo sapiens) (UniProt P51449); experiment: qHTS assay to identify small molecule antagonists of the retinoid-related orphan receptor gamma (ROR-gamma) signaling pathway (AID 1159521; note: top concentration of the series differs between compounds; nearly all actives have a fitted effect of over 50% in size)
Procedure, shortened: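 Antagonist read-out: drop in luminescence (ONE-Glo) from an RORE-LUC reporter in CHO cells with doxycycline-inducible ROR-gamma; 2 hr compound pretreatment, 1 uM doxycycline, 16 hr incubation at 37 C.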

[6] = qHTS assay to identify small molecule agonists of the AP-1 signaling pathway - cell viability counter screen (AID 1159525; calls by dose curve; note: nearly all actives have a fitted effect of over 55% in size)
Procedure, shortened: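 Intracellular ATP by Cell Titer Glo luminescence (30 min, RT) in the same ME-180 AP-1-bla wells after the 5 h compound exposure at 37 °C. Normalised to tetra n-octyl ammonium bromide and DMSO controls.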

[7] = qHTS assay to identify small molecule agonists of the AP-1 signaling pathway (AID 1159526; calls by dose curve)
[8] = biological target: Retinoic acid receptor RXR-alpha (Homo sapiens) (UniProt P19793); experiment: qHTS assay to identify small molecule agonists of the RXR signaling pathway (AID 1159527; calls by dose curve; note: nearly all actives have a fitted effect of over 35% in size)
Procedure, shortened: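 Agonist-mode beta-lactamase reporter assay: HEK 293T RXR-alpha-UAS-bla cells treated 16 hr at 37 C with compounds, 9-cis retinoic acid as positive control. LiveBLAzer FRET substrate, 405 nm excitation, 460/530 nm emission.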

[9] = qHTS assay to identify small molecule agonists of the RXR signaling pathway - cell viability counter screen (AID 1159529)
Procedure, shortened: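 CellTiter-Glo luminescence gave viability in the wells also read for beta-lactamase. Cells (RXR-alpha-UAS-bla HEK 293T, 2% charcoal-stripped FBS medium) had 5 hr plating, then 16 hr compound exposure at 37 C; tetraoctyl ammonium bromide served as positive control.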

[10] = qHTS assay to identify small molecule antagonists of the retinoid acid receptor (RAR) signaling pathway - cell viability counter screen (AID 1159551); note: nearly all actives have a fitted effect of over 35% in size
Procedure, shortened: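 C3RL4 RARE-luciferase line; cpds + retinol 1 uM final, 6 h, 37 C/5% CO2; CellTiter-Glo ATP luminescence, 30 min RT.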

[11] = qHTS assay to identify small molecule antagonists of the estrogen related receptor (ERR) signaling pathway from Tox21 library - cell viability counter screen (AID 1224834); note: nearly all actives have a fitted effect of over 30% in size
Procedure, shortened: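 Multiplexed viability counter screen in ERR cells: 17.5 h compound exposure at 37 C, CellTiter-Fluor added, 30 min at 37 C/5% CO2, fluorescence read.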

[12] = qHTS assay to identify small molecule agonists of the retinoic acid receptor (RAR) signaling pathway (AID 1159553)
Procedure, shortened: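 RARE-luc C3RL4 cells; overnight attachment 37 C/5% CO2; compound (DMSO) 6 hr; luciferase reagent, 30 min RT; luminescence read-out.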

[13] = qHTS assay to identify small molecule antagonists of the retinoic acid receptor (RAR) signaling pathway (AID 1159552; note: nearly all actives have a fitted effect of over 50% in size)
Procedure, shortened: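 Luminescent RARE reporter read-out in C3RL4 cells: 6 hr co-treatment at 37 C of test compounds with retinol at 1 uM final. Cells plated overnight beforehand; luciferase reagent incubated 30 min at room temperature before reading.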

Measured: Potency

Sequence of Retinoic acid receptor RXR-alpha (Homo sapiens) (P19793 whole entry, looked up): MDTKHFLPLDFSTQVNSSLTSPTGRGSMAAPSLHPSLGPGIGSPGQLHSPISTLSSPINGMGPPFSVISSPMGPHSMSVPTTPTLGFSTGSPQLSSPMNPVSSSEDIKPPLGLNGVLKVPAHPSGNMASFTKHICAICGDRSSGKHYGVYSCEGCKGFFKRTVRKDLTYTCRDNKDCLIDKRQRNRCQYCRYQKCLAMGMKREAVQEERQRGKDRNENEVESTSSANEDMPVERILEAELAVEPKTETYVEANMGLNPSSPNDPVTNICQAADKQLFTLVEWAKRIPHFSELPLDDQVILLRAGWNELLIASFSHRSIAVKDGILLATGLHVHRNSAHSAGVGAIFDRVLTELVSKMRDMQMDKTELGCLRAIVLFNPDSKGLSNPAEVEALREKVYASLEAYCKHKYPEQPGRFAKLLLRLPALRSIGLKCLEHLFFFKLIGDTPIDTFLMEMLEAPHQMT

CNCCO
not listed: [12] | [13]
inactive: all other assays above

Cc1ccc(C(=O)c2ccc(CC(=O)O)n2C)cc1
not listed: [12] | [13]
inactive: all other assays above

Cc1nc(C2CCCCC2)c(-c2ccc(S(N)(=O)=O)c(F)c2)o1
not listed: [12] | [13]
inactive: all other assays above

CC(=O)N[C@H]1[C@H]([C@H](O)[C@H](O)CO)OC(C(=O)O)=C[C@@H]1N=C(N)N
not listed: [5] | [12] | [13]
inactive: all other assays above

NCCCC[C@H](N[C@@H](CCc1ccccc1)C(=O)O)C(=O)N1CCC[C@H]1C(=O)O
not listed: [6] | [12] | [13]
inactive: all other assays above

CC(C)CC(C)(N)C#N (stereo not given)
not listed: [11] | [12] | [13]
inactive: all other assays above

O=[N+]([O-])c1ccc(/C=N\O)o1
not listed: [5] | [12] | [13]
inactive: all other assays above

CCOC(=O)OC(C)OC1=C(C(=O)Nc2ccccn2)N(C)S(=O)(=O)c2ccccc21 (stereo not given)
not listed: [8] | [11] | [12] | [13]
inactive: all other assays above

CC(C)CCCO
not listed: [4] | [13]
inactive: all other assays above

CCCCCCCCCC[N+](C)(C)[O-]
not listed: [5] | [12] | [13]
inactive: all other assays above

CCCOC(=O)CC
not listed: [12] | [13]
inactive: all other assays above

CC(=O)Oc1cccc(C)c1
not listed: [1] | [4] | [12] | [13]
inactive: all other assays above

CCOC(=O)c1ccccc1
not listed: [8] | [12] | [13]
inactive: all other assays above

C[C@H]1C[C@H]2[C@@H]3CCC4=CC(=O)C=C[C@]4(C)[C@H]3C(=O)C[C@]2(C)[C@@]1(O)C(=O)CO
not listed: [8] | [12]
inactive: all other assays above

CC1=CCC(O)(C(C)C)CC1 (stereo not given)
not listed: [12] | [13]
inactive: all other assays above

C=C[Si](OC(C)=O)(OC(C)=O)OC(C)=O
not listed: [4] | [12]
inactive: all other assays above

CCOCC(C)O (stereo not given)
not listed: [1] | [5] | [12] | [13]
inactive: all other assays above

COc1c(N2CCNC(C)C2)c(F)cc2c(=O)c(C(=O)O)cn(C3CC3)c12 (stereo not given)
not listed: [5] | [13]
inactive: all other assays above

Clc1cc(Cl)c(Cl)nc1Cl
not listed: [1] | [12] | [13]
inactive: all other assays above

O=C(CO)[C@@H](O)[C@H](O)[C@@H](O)CO
not listed: [4] | [12] | [13]
inactive: all other assays above

O=C(CO)[C@@H](O)[C@H](O)[C@H](O)CO
not listed: [1] | [6] | [12] | [13]
inactive: all other assays above

C1CCC2=NCCCN2CC1
not listed: [1] | [6] | [12] | [13]
inactive: all other assays above

CCN1C=CN(C)C1C (stereo not given)
not listed: [11] | [13]
inactive: all other assays above

CN(C)CCCCCCN(C)C
not listed: [1] | [6] | [12]
inactive: all other assays above

— PubChem BioAssay (Tox21)
